Laboratory results from PubChem BioAssay AID743363 (Broad Institute, 2014).
Activity calls are given as the source filed them. No rule for the calls is given here.

test: interference with FL-DTB/streptavidin displacement signal, dose response, counter-screen, biochemical, dry powder samples (AID 743363); settings: FL-DTB/streptavidin fluorescence displacement counter-screen, BioD coupled; series mostly up to 10 µM

| Compound | outcome |
| --- | --- |
| CNS(=O)(=O)c1ccc(N2CCN(C(=O)c3ccc4c(c3)OCO4)CC2)cc1 | inactive |
| CC(=O)c1ccc(N2CCN(C(=O)c3cc4c(cc3Cl)OCO4)CC2)cc1 | inactive |
| O=C(c1ccc2c(c1)OCO2)N1CCN(c2ccc(C(F)(F)F)cc2)CC1 | inactive |
| CC(=O)c1ccc(N2CCN(C(=O)c3ccc4c(c3)OC(C)(C)O4)CC2)cc1 | inactive |
| CC(=O)c1ccc(N2CCN(C(=O)c3cc(Cl)c4c(c3)OCO4)CC2)cc1 | inactive |
| COc1cc2c(cc1C(=O)N1CCN(c3ccc(C(C)=O)cc3)CC1)OCO2 | inactive |
| CN(C)C(=O)c1ccc(N2CCN(C(=O)c3ccc4c(c3)OCO4)CC2)cc1 | inactive |
| CC(=O)c1ccc(N2CCN(C(=O)c3ccc(Cl)c(Cl)c3)CC2)cc1 | inactive |
| CCCCCCCC(=O)N1CC[C@@H]2[C@@H](CO)N(C)c3ccc(-c4cccc(F)c4)cc3[C@@H]21 | inactive |
| CC(C)NC(=O)N1CC[C@@H]2[C@@H](CO)N(C)c3ccc(-c4ccc(F)cc4)cc3[C@@H]21 | inactive |
| CN1c2ccc(-c3cccc(F)c3)cc2[C@@H]2[C@@H](CCN2C(=O)c2ccc3c(c2)OCO3)[C@@H]1CO | inactive |
| O=C(c1ccc2c(c1)OCO2)N1CCN(c2ccc(S(=O)(=O)C(F)F)cc2)CC1 | inactive |
| CC(=O)c1ccc(N2CCN(C(=O)c3ccccc3Cl)CC2)cc1 | inactive |
| CC(=O)c1ccc(N2CCN(C(=O)c3ccc4c(c3)OCO4)[C@H](C)C2)cc1 | inactive |
| CN1c2ccc(-c3ccc(F)cc3)cc2[C@H]2[C@H](CCN2C(=O)Nc2ccc(F)cc2)[C@H]1CO | inactive |
| COc1ccccc1NC(=O)N1CC[C@@H]2[C@@H](CO)N(C)c3ccc(-c4ccc(F)cc4)cc3[C@@H]21 | inactive |
| CC(=O)c1ccc(N2CCN(C(=O)c3ccc4c(c3C)OCO4)CC2)cc1 | inactive |
| CCC(=O)N1CC[C@@H]2[C@@H](CO)N(C)c3ccc(-c4ccc(F)cc4)cc3[C@@H]21 | inactive |
| COc1ccccc1NC(=O)N1CC[C@@H]2[C@@H](CO)N(C)c3ccc(-c4cccc(F)c4)cc3[C@@H]21 | inactive |
| CCCNC(=O)N1CC[C@@H]2[C@@H](CO)N(C)c3ccc(-c4ccc(F)cc4)cc3[C@@H]21 | inactive |
| CC(=O)c1ccc(N2CCN(C(=O)Nc3ccc4c(c3)OCO4)CC2)cc1 | inactive |
| COCC(=O)N1CC[C@@H]2[C@@H](CO)N(C)c3ccc(-c4cccc(F)c4)cc3[C@@H]21 | inactive |
| CNC(=O)c1ccc(N2CCN(C(=O)c3ccc4c(c3)OCO4)CC2)cc1 | inactive |
| CN1c2ccc(-c3cccc(F)c3)cc2[C@H]2[C@H](CCN2C(=O)c2ccc3c(c2)OCO3)[C@@H]1CO | inactive |
| CN1c2ccc(-c3cccc(F)c3)cc2[C@@H]2[C@@H](CCN2C(=O)c2ccc3c(c2)OCO3)[C@H]1CO | inactive |
| CN1c2ccc(-c3cccc(F)c3)cc2[C@H]2[C@H](CCN2C(=O)Nc2ccccc2F)[C@H]1CO | inactive |
| CC(=O)c1ccc(N2CC3CC2CN3C(=O)c2ccc3c(c2)OCO3)cc1 (stereo not given) | inactive |
| COC(=O)c1ccc(N2CCN(C(=O)c3ccc4c(c3)OCO4)CC2)cc1 | inactive |
| CC(=O)c1ccc(N2CCCN(C(=O)c3ccc4c(c3)OCO4)CC2)cc1 | inactive |
| CC(=O)c1ccc(N2CC3(CN(C(=O)c4ccc5c(c4)OCO5)C3)C2)cc1 | inactive |
